Results taken from PubChem BioAssay AID1159580 (chemical genetic matrix, 2015).
Screen size: about 5,500 compounds; about 2,000 (36%) were called active. Roughly 18% stayed inconclusive and do not appear here. Rule as the data show it: active = normalized growth mostly below about 0.91 (no sharp cut-off); inconclusive = no clear call, values can overlap the other calls; inactive = mostly above about 0.92. This is one part of the list.

Test: chemical genetic growth profiling, strain panel (AID 1159580);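 also: tested at 20 µM; growth read once vehicle control cultures reached saturation at 30 °C; 1 = growth at the plate median or of vehicle wells; lower values mean less growth of the strain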
Settings: S. cerevisiae deletion strains, growth OD

Measured: normalized growth

COc1ccc(-c2cc(=O)c3c(O)cc(O)c(-c4cc(-c5cc(=O)c6c(O)cc(O)cc6o5)ccc4OC)c3o2)cc1
inactive: locus YAL021C, strain ccr4, active compounds read low 1 | locus YAL026C, strain drs2, active compounds read low 1.01 | locus YAL030W, strain snc1, active compounds read low 0.997 | locus YBL061C, strain skt5, active compounds read low 1.01 | locus YBR009C, strain hhf1, active compounds read low 1.01 | locus YBR021W, strain FUR4, active compounds read low 1.03 | locus YBR023C, strain chs3, active compounds read low 1 | locus YBR171W, strain sec66, active compounds read low 1.02 | locus YBR229C, strain ROT2, active compounds read low 0.998 | locus YBR231C, strain swc5, active compounds read low 1.01 | locus YBR279W, strain paf1, active compounds read low 1.01 | locus YCL011C, strain gbp2, active compounds read low 1 | locus YCL016C, strain dcc1, active compounds read low 1 | locus YCL029C, strain bik1, active compounds read low 1.01 | locus YCL061C, strain MRC1, active compounds read low 1.01 | locus YCL069W, strain vba3, active compounds read low 1.01 | locus YCR088W, strain abp1, active compounds read low 1.02 | locus YDL005C, strain med2, active compounds read low 1.01 | locus YDL035C, strain GPR1, active compounds read low 1.03 | locus YDL040C, strain nat1, active compounds read low 1.01 | locus YDL074C, strain BRE1, active compounds read low 1.05 | locus YDL101C, strain DUN1, active compounds read low 1.01 | locus YDL185W, strain tfp1, active compounds read low 0.997 | locus YDL192W, strain arf1, active compounds read low 1 | locus YDR001C, strain nth1, active compounds read low 1.02 | locus YDR069C, strain doa4, active compounds read low 0.95 | locus YDR101C, strain arx1, active compounds read low 1.02 | locus YDR137W, strain rgp1, active compounds read low 0.997 | locus YDR159W, strain sac3, active compounds read low 1.03 | locus YDR162C, strain NBP2, active compounds read low 0.993 | locus YDR195W, strain ref2 0.993 | locus YDR297W, strain sur2, active compounds read low 0.998 | locus YDR318W, strain mcm21, active compounds read low 1 | locus YDR334W, strain swr1, active compounds read low 0.992 | locus YDR335W, strain msn5, active compounds read low 1.01 | locus YDR388W, active compounds read low 1 | locus YDR392W, strain spt3, active compounds read low 0.998 | locus YDR502C, strain sam2, active compounds read low 1.02 | locus YEL003W, strain gim4, active compounds read low 1 | locus YEL037C, strain rad23, active compounds read low 1.02 | locus YEL061C, strain CIN8 (second series), active compounds read low 1.01 | locus YEL061C, strain CIN8, active compounds read low 1.01 | locus YER015W, strain faa2, active compounds read low 1.01 | locus YER016W, strain bim1, active compounds read low 1.01 | locus YER110C, active compounds read low 1.02 | locus YER111C, strain swi4, active compounds read low 1.03 | locus YER155C, strain BEM2 (second series), active compounds read low 0.995 | locus YER155C, strain BEM2, active compounds read low 1.01 | locus YER167W, strain BCK2, active compounds read low 1.02 | locus YFR010W, strain ubp6, active compounds read low 0.965 | locus YGL078C, strain dbp3, active compounds read low 1.01 | locus YGL167C, strain pmr1, active compounds read low 1.01 | locus YGL173C, strain kem1, active compounds read low 1 | locus YGL227W, strain vid30, active compounds read low 1.02 | locus YGL240W, strain doc1, active compounds read low 1.02 | locus YGL248W, strain PDE1, active compounds read low 0.986 | locus YGL253W, strain hxk2, active compounds read low 1.01 | locus YGR078C, strain PAC10, active compounds read low 1.03 | locus YGR135W, strain pre9, active compounds read low 0.997 | locus YGR252W, strain gcn5, active compounds read low 0.995 | locus YHR013C, strain ard1, active compounds read low 0.993 | locus YHR027C, strain rpn1, active compounds read low 1.01 | locus YHR030C, strain SLT2, active compounds read low 1.02 | locus YHR079C, strain IRE1 (second series), active compounds read low 1.01 | locus YHR094C, strain hxt1, active compounds read low 1.01 | locus YHR129C, strain ARP1, active compounds read low 1.01 | locus YHR142W, strain chs7, active compounds read low 0.998 | locus YHR200W, strain rpn10, active compounds read low 1.01 | locus YIL066C, strain RNR3, active compounds read low 0.993 | locus YIL073C, strain SPO22, active compounds read low 1.03 | locus YIL125W, strain kgd1, active compounds read low 1.01 | locus YIR030C, strain dcg1, active compounds read low 1.01 | locus YJL092W, strain hpr5, active compounds read low 1.02 | locus YJL095W, strain BCK1 (second series), active compounds read low 1.01 | locus YJL095W, strain BCK1, active compounds read low 1.08 | locus YJL115W, strain asf1, active compounds read low 1.01 | locus YJL129C, strain trk1, active compounds read low 1.04 | locus YJL134W, strain LCB3, active compounds read low 1.02 | locus YJL154C, strain vps35, active compounds read low 1.01 | locus YJL164C, strain tpk1, active compounds read low 0.987 | locus YJL166W, strain qcr8, active compounds read low 0.997 | locus YJL168C, strain set2, active compounds read low 1.01 | locus YJL187C, strain SWE1 (second series), active compounds read low 0.993 | locus YJL187C, strain SWE1, active compounds read low 0.99 | locus YJR043C, strain POL32, active compounds read low 1.01 | locus YJR075W, strain HOC1, active compounds read low 1.04 | locus YKL009W, strain mrt4, active compounds read low 1.03 | locus YKL068W, active compounds read low 1.01 | locus YKL085W, strain MDH1 (second series), active compounds read low 1.06 | locus YKL085W, strain MDH1, active compounds read low 1.06 | locus YKL160W, strain elf1, active compounds read low 0.998 | locus YKR001C, strain vps1, active compounds read low 1.01 | locus YKR026C, strain gcn3, active compounds read low 0.998 | locus YKR091W, strain srl3, active compounds read low 1.01 | locus YLL001W, strain dnm1, active compounds read low 1.02 | locus YLL026W, active compounds read low 1.02 | locus YLL041C, strain sdh2, active compounds read low 0.995 | locus YLR027C, strain aat2, active compounds read low 1 | locus YLR039C, strain RIC1, active compounds read low 1.16 | locus YLR058C, strain SHM2, active compounds read low 1 | locus YLR102C, strain apc9, active compounds read low 1.01 | locus YLR221C, strain rsa3, active compounds read low 0.999 | locus YLR258W, strain gsy2, active compounds read low 1.01 | locus YLR262C, strain YPT6 (second series), active compounds read low 1.02 | locus YLR262C, strain YPT6, active compounds read low 1.24 | locus YLR268W, strain sec22, active compounds read low 0.985 | locus YLR320W, strain mms22, active compounds read low 1.01 | locus YLR330W, strain CHS5, active compounds read low 1.03 | locus YLR342W, strain FKS1 (second series), active compounds read low 1.02 | locus YLR342W, strain FKS1, active compounds read low 0.978 | locus YLR357W, strain rsc2, active compounds read low 0.973 | locus YLR370C, strain arc18, active compounds read low 0.997 | locus YLR371W, strain rom2, active compounds read low 1 | locus YLR384C, strain iki3, active compounds read low 1.02 | locus YLR418C, strain cdc73, active compounds read low 1.04 | locus YML016C, strain PPZ1, active compounds read low 0.999 | locus YML032C, strain rad52, active compounds read low 1.01 | locus YML120C, strain ndi1, active compounds read low 1.03 | locus YML124C, strain tub3, active compounds read low 1.01 | locus YMR058W, strain fet3, active compounds read low 0.99 | locus YMR078C, strain ctf18, active compounds read low 1.02 | locus YMR125W, strain sto1, active compounds read low 1.02 | locus YMR129W, active compounds read low 1.01 | locus YMR205C, strain PFK2, active compounds read low 1.02 | locus YMR223W, strain ubp8, active compounds read low 1.01 | locus YMR231W, strain pep5, active compounds read low 1 | locus YMR263W, strain SAP30, active compounds read low 1.03 | locus YMR307W, strain GAS1, active compounds read low 1.13 | locus YNL067W, strain RPL9B, active compounds read low 1.02 | locus YNL071W, strain lat1, active compounds read low 1.01 | locus YNL128W, strain TEP1, active compounds read low 1.03 | locus YNL153C, strain GIM3, active compounds read low 0.98 | locus YNL209W, strain ssb2, active compounds read low 1.01 | locus YNL233W, strain BNI4, active compounds read low 1.04 | locus YNL248C, strain rpa49, active compounds read low 1 | locus YNL250W, strain rad50, active compounds read low 1.01 | locus YNL271C, strain bni1, active compounds read low 1.01 | locus YNL298W, strain CLA4, active compounds read low 1.01 | locus YNL307C, strain MCK1, active compounds read low 1.02 | locus YNL322C, strain KRE1 (second series), active compounds read low 1.02 | locus YNL322C, strain KRE1, active compounds read low 1.01 | locus YNR049C, strain mso1, active compounds read low 1.01 | locus YNR052C, strain pop2, active compounds read low 1.01 | locus YOL006C, strain TOP1, active compounds read low 1.16 | locus YOL012C, strain htz1 0.762 | locus YOL147C, strain pex11, active compounds read low 1.02 | locus YOR001W, strain rrp6, active compounds read low 0.993 | locus YOR061W, strain CKA2, active compounds read low 1 | locus YOR069W, strain VPS5, active compounds read low 1.01 | locus YOR070C, strain gyp1, active compounds read low 1 | locus YOR080W, strain dia2, active compounds read low 1.02 | locus YOR083W, strain WHI5, active compounds read low 1 | locus YOR106W, strain vam3, active compounds read low 0.973 | locus YOR136W, strain idh2, active compounds read low 1.02 | locus YOR144C, strain elg1, active compounds read low 1.01 | locus YOR184W, strain ser1, active compounds read low 1.02 | locus YOR265W, strain rbl2, active compounds read low 1 | locus YOR270C, strain vph1, active compounds read low 0.998 | locus YOR290C, strain snf2, active compounds read low 0.981 | locus YOR316C, strain cot1, active compounds read low 1.01 | locus YPL051W, strain arl3, active compounds read low 0.968 | locus YPL078C, strain atp4, active compounds read low 1.01 | locus YPL106C, strain sse1, active compounds read low 0.983 | locus YPL240C, strain hsp82, active compounds read low 1 | locus YPR119W, strain clb2, active compounds read low 1.01 | locus YPR141C, strain kar3, active compounds read low 1.01 | locus YPR163C, strain tif3, active compounds read low 1.02 | locus YPR167C, strain met16, active compounds read low 1.01 | strain wtn01, active compounds read low 0.998
